From PubChem
BAZ2B inh – inhibitors of human BAZ2B bromodomain; AlphaScreen BAZ2B-H3K14Ac peptide displacement; Potency, µM (top dose mostly 114 µM), for the others: at the top dose activity change, negative = inhibition, most hits filed as inhibitors; actives 4.4% (n = 360,000); AID 504333; further: potency means the concentration at half of the fitted maximal effect; on the % scale 0 is the no-effect control and ±100 the full control effect; nearly all actives have a fitted effect of over 60% in size
Target sequence (Q9UIF8 whole entry, looked up): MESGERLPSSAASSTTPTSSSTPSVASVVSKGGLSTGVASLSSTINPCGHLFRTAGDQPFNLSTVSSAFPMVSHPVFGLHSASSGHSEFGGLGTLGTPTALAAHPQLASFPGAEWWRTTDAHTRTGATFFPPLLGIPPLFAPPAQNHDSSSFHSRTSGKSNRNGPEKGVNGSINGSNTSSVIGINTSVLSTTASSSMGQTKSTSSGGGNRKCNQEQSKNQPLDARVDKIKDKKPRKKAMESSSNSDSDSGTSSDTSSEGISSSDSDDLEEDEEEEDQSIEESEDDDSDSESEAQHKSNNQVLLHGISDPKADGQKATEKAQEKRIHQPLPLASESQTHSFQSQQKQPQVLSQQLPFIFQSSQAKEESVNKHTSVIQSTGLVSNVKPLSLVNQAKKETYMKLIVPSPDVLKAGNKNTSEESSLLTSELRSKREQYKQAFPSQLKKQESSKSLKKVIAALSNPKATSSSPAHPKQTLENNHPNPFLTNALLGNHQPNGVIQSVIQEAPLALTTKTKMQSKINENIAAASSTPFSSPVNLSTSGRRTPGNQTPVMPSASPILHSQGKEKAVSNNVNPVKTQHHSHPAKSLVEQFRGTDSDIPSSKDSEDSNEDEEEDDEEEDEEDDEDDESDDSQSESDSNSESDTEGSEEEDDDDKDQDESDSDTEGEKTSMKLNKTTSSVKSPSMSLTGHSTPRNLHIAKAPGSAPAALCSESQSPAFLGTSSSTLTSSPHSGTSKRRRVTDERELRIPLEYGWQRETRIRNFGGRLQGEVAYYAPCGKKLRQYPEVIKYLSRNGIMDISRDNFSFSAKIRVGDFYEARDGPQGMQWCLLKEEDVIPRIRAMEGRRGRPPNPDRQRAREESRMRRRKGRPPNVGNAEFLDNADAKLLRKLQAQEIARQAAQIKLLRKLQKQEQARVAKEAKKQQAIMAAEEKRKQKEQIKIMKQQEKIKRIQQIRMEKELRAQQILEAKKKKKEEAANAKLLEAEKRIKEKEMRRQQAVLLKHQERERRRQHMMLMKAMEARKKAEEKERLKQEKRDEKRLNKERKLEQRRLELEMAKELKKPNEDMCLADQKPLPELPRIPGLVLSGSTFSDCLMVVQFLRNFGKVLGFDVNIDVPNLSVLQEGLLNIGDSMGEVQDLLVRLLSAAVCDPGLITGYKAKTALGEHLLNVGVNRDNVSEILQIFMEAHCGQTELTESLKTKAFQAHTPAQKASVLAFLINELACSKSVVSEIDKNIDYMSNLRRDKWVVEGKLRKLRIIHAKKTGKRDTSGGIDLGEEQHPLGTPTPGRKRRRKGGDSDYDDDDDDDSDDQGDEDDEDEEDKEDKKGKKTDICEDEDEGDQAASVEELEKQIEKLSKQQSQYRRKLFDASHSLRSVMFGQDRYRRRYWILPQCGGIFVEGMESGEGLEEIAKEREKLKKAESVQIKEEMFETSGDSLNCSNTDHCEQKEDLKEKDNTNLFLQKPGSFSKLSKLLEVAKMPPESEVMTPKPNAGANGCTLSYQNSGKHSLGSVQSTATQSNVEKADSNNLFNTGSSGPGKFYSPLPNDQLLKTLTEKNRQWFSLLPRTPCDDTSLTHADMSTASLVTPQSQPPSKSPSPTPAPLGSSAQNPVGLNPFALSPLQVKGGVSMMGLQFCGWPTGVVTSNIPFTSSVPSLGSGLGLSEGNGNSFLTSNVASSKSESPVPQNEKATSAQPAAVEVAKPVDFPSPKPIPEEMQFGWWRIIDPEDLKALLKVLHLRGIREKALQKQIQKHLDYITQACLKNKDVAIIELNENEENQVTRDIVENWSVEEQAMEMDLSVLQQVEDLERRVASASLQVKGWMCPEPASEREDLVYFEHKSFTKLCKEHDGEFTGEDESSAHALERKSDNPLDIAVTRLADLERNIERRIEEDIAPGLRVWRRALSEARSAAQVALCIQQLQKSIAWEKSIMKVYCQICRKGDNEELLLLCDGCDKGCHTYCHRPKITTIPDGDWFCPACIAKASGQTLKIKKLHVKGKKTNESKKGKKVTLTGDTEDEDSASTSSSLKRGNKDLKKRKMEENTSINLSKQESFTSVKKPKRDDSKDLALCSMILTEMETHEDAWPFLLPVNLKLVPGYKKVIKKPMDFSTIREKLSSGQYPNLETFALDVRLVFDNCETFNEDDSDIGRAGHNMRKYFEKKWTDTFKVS
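Multi-concentration screen (max 110 uM) measuring displacement of acetylated histone H3 peptide from BAZ2B by AlphaScreen, using 50 nM protein, 50 nM peptide and 10 ug/mL streptavidin donor plus Ni-chelate acceptor beads.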
CtBP-E1A blk – CtBP/E1A binding inhibition | actives 0.49% (n = 340,000) | AlphaScreen GST-E1A/His-CtBP binding, 1536-well; active compounds read low | AID 651724 | activity change, % (test concentration not listed); in the data active means activity change below about -65%; inconclusive means mostly about -30% to -63%; further: on the % scale 0 is the no-effect control and ±100 the full control effect
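Steps: dispense buffer (Tris pH 8.0, NaCl 300 mM, TCEP 1 mM, BSA, Tween 20); add 5X protein mix (GST-E1A, His-CtBP, 125 nM each); pin 23 nL compound; 2 h at 37 °C, dark; add 5X beads (50 ug/mL); 1 h; read.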
G9a inh – G9a (human) methyltransferase inhibition. Q96KQ7. G9a H3K9 monomethylation, AlphaScreen, 2 h. Potency, µM (top dose mostly 102 µM), for inactives: at the top dose activity, negative = inhibition, actives largely listed as inhibitors. actives 8.8% (n = 350,000); further: potency means the concentration at half of the fitted maximal effect; on the % scale 0 is the no-effect control and ±100 the full control effect; nearly all actives have a fitted effect of over 75% in size
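G9a (20 nM) was preincubated 15 min with compound, then reacted 2 h at room temperature with 500 nM biotin-H3K9 peptide and 20 µM SAM. Monomethyl-H3K9 detected by AlphaScreen using anti-H3K9me1 antibody.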
Six1-Eya2 blk – inhibitors of human Six1/Eya2 interaction; AlphaScreen GST-Six1/His-Eya2 binding, biochemical; active compounds read low; activity change, % (concentration not given with the values); AID 651725; Q15475+O00167; actives 0.56% (n = 360,000); in the data active means activity change below about -65%; inconclusive means mostly about -30% to -63%; further: on the % scale 0 is the no-effect control and ±100 the full control effect
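Homogeneous AlphaScreen proximity assay pairing GST-Six1 with His-tagged Eya2 (added as 5X mix: 250 nM and 500 nM) in 50 mM Tris pH 8.0, 300 mM NaCl, 1 mM TCEP. Glutathione donor and nickel acceptor beads; 1 h, 37 °C, dark.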
JMJD2A Tudor – JMJD2A Tudor domain (human) inhibition. Potency, µM (doses to about 114 µM), for the others: top-dose activity change, negative = inhibition, actives largely listed as inhibitors. O75164. AlphaScreen JMJD2A-Tudor / H3K4me3 peptide binding. actives 4.4% (n = 390,000); further: potency means the concentration at half of the fitted maximal effect; on the % scale 0 is the no-effect control and ±100 the full control effect; nearly all actives have a fitted effect of over 50% in size
HP1b binding inh – blocks HP1-beta chromodomain binding to methylated histone tails; actives 0.56% (n = 390,000); Potency, µM (top dose mostly 114 µM), inactives show top-dose activity change, negative = inhibition, most hits filed as inhibitors; P83916; AID 540317; AlphaScreen HP1-beta / biotin-H3K9me3 peptide binding; further: potency means the concentration at half of the fitted maximal effect; nearly all actives have a fitted effect of over 70% in size
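HP1-beta protein (50 nM final) preincubated 30 min at room temperature with biotinylated H3(1-18)K9me3 peptide (50 nM) in PBS pH 7.4, 0.01% Tween-20, then compound added for 30 min. AlphaScreen streptavidin donor/nickel chelate acceptor beads (10 ug/mL final), 30 min dark, luminescence read.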
* marks the source's active call; other numbers are inactive results; u = inconclusive; x = no result shown; [ ] = remark or other dose. Shown are actives, neighbours in structure and some others; about 10% of the full set was active somewhere. Unless noted, the call rests on the fitted dose curve; in most records, active means well fitted inhibition curve with a large enough effect; inconclusive means small, poorly fitted or top-dose-only effect; inactive means no such curve, though single readings can be large or run the other way.

SMILES	BAZ2B inh	CtBP-E1A blk	G9a inh	Six1-Eya2 blk	JMJD2A Tudor	HP1b binding inh
COc1ccc(CCNC(=O)Cc2c(C)c3cc4c(C(C)(C)C)coc4c(C)c3oc2=O)cc1OC	-6.4%	x	-1.5%[59 µM]	x	-8.8%	12.9%
O=[N+]([O-])c1cc(Cl)cc(C2=NCCN2)c1	3.9%	-2.5	35.5µM*	-12.7	-17.9%	2.0%
COc1cc2c(C#N)c(N3CCN(C)CC3)nc(N)c2c(N)n1	4.2%	x	50.1µM*	x	x	x
COc1ccc(OC)c(NC(=O)C2CCN(S(=O)(=O)c3c(C)noc3/C=C/c3ccc(C)cc3)CC2)c1	-14.6%	x	-20.3%[59 µM]	x	-23.3%	15.4%[57 µM]
CC(C)NC(=O)C1CCN(Cc2cccc(OCc3ccccc3)c2)CC1	x	-19.3	x	8.5	x	x
Cc1cc(C(=O)N/N=C\c2cc(C(C)(C)C)c(O)c(C(C)(C)C)c2)n[nH]1	-11.4%	-1.7	39.8µM*	9.7	u	-17.4%
CCN(Cc1ccccc1)C(=O)Cn1c(=O)n(-c2ccc(Cl)cc2)c(=O)c2c(C)c(C)sc21	-13.6%	x	4.9%[59 µM]	x	-15.0%	44.0%
COc1ccc(CCC(=O)OCC(=O)c2c(N)n(CC(C)C)c(=O)n(C)c2=O)cc1	u	3.6	79.4µM*	6.7	-13.7%	10.4%
O=C(N/N=C/c1ccc2nccnc2c1)c1ccccc1O	-10.1%	x	16.4%	x	x	x
CC(C)(C)n1c(O)c2ccc(C(=O)N=NC(=O)c3ccccc3)cc2c1O	-27.0%	16.7	37.1%	4.2	0.0%	41.7%
Cc1ccc(-n2ncc(C(=O)NCCCN3CCCCC3)c2C2CCN(C(=O)OC(C)(C)C)CC2)c(C)c1	4.7%[57.1 µM]	x	-19.9%[59 µM]	x	-6.8%	27.9%
COc1ccc(CC(=O)NCC(c2cccs2)S(=O)(=O)c2ccc(C)cc2)cc1 (centres undefined)	-15.3%	x	-5.7%[59 µM]	x	-5.5%	17.9%
O=C(CSc1nc2ccccc2c(=O)n1-c1ccccc1)N1CCCC1	-15.4%	-4.6	50.1µM*	0.6	-2.4%	32.4%
N#Cc1c(NC(=O)C2CC2)sc2c1CCCCC2	-34.9%	-3.6	89.1µM*	-10.1	-2.7%	5.2%
CN(CCOc1ccccc1)C(=O)c1ccc(N2CCCC2)c([N+](=O)[O-])c1	u	-2.4	50.1µM*	-23.0	u	u
O=c1nc(Nc2ccc(OCc3ccccc3)cc2)sc2ncccc12	-11.6%	2.7	50.1µM*	0.1	-16.2%	22.0%
COc1cc(OC)c(NC(=O)CCCn2nc(C)c3c(C)n(-c4ccccc4)nc3c2=O)cc1Cl	-18.6%	x	-8.3%[59 µM]	x	-11.7%	17.9%
CN(N=Nc1ccc([N+](=O)[O-])cc1)c1ccccc1	u	x	u	-12.3	-45.4%	-6.6%
CC(C)CCNc1nc2c(S(=O)(=O)c3ccc(Br)cc3)nnn2c2ccsc12	5.3%	x	15.8%[59 µM]	x	-15.8%	55.8%
Cc1cc(CNC(=O)c2ccc(C)c([N+](=O)[O-])c2)c2ccccc2n1	-34.9%	-6.6	35.5µM*	4.3	-8.2%	21.7%
CC1CCCC(C)N1C(=C(Cl)Cl)C(=C1SCCS1)[N+](=O)[O-] (centres undefined)	17.8µM*	x	35.5µM*	u	-18.8%[11.4 µM]	u
COc1cccc(/C=N/N2C(=O)NC3(CCCCC3)C2=O)c1O	3.1%	-1.3	15.8µM*	3.8	-26.9%	16.7%
O=C1C=CC(=O)N1CCNc1ncc(C(F)(F)F)cc1Cl	-30.2%	10.2	2.51µM*	-0.2	u	-1.4%
COCCCNCCCOc1ccc(Cl)cc1C(C)(C)C	0.6%	2.7	u	10.7	28.2µM*	-27.0%
Cc1cc(C)c(S(=O)(=O)Nc2ccc[nH]c2=O)c(C)c1	0.7%	-1.5	8.91µM*	-6.6	-17.8%	21.2%
SMILES	BAZ2B inh	CtBP-E1A blk	G9a inh	Six1-Eya2 blk	JMJD2A Tudor	HP1b binding inh
CS(=O)(=O)NCCCNc1ccc(Cl)cc1[N+](=O)[O-]	u	-0.7	u	-4.2	12.7%	-12.7%
COc1ccc(N2C(=O)c3ccccc3NC23CCCC3)cc1	-23.0%	4.1	u	4.9	-10.2%	16.3%
O=C(O)c1ccccc1NS(=O)(=O)c1ccc(NN=Cc2ccccc2F)c([N+](=O)[O-])c1	x	-23.1	x	-16.6	20µM*	50.1µM*
COc1cc(CNCc2ccco2)cc(OC)c1O	-4.4%	0.0	70.8µM*	-1.2	-6.2%	34.7%
CCn1c(N2CCN(CC(=O)c3c[nH]c4ccccc34)CC2)nc2c1c(=O)[nH]c(=O)n2C	17.5%	-4.2	39.8µM*	-4.4	-8.9%	37.9%
Cc1ccc(CNC(=O)CCC2CCCN(C(=O)CCC(F)(F)F)C2)o1 (centres undefined)	3.2%	2.0	50.1µM*	0.9	-8.4%	38.1%
Cc1ccc(C(=O)O)cc1NC(=S)NC(=O)c1ccc([N+](=O)[O-])c(C)c1	u	10.4	50.1µM*	2.4	-6.1%	6.1%
O=S(=O)(NCC(c1ccco1)S(=O)(=O)c1ccccc1)c1cc(F)ccc1F (centres undefined)	3.5%	x	-0.7%[59 µM]	x	-1.0%	62.6%
Cc1ccc(NC(=O)/C=C/c2ccc(Cl)cc2)c(Br)c1	8.7%	x	-3.1%[59 µM]	x	5.4%	26.1%
C=C(C)Cn1c(CCn2c3ccccc3c3ccccc32)n[nH]c1=S	-31.9%	-3.2	u	-17.6	-27.1%	31.4%
COc1ccc(NC(=O)CCCc2nc(-c3ccco3)no2)c(OC)c1	u	x	3.3%[59 µM]	x	-14.6%	49.6%
Cc1ccc(CN2CCCn3nc(C(=O)NCCC(C)C)cc3C2=O)cc1	-9.0%	x	14.7%[59 µM]	x	-29.8%	21.8%
N#CC1=C(N)N=C(SCc2cccc3ccccc23)C(C(N)=O)C12CCCCC2 (centres undefined)	u	-15.4	44.7µM*	-16.6	56.2µM*	-33.7%
C=CCn1c(Cc2nc3ccccc3[nH]2)n[nH]c1=S	u	4.6	2µM*	-25.6	8.91µM*	6.4%
COc1cnc(-c2ccccn2)nc1Sc1ccc(F)cc1	28.2µM*	-72.5*	-3.0%	u	u	13.3%
CC(=O)Nc1ccc(-c2nnc(SCc3ccc(C)cc3)n2C)cc1	4.3%	9.1	5.01µM*	14.4	-11.5%	29.7%
C1CNCCOCCNCCN1	44.7µM*	u	-4.8%	u	-24.5%	49.6%
NC(=O)C1CCN(Cc2cccc(OCc3ccccc3)c2)CC1	u	1.2	x	-13.1	2.51µM*	u
COC(=O)C(Sc1nc(C)cc(C)c1C#N)c1ccccc1 (centres undefined)	32.8%	5.6	65.5%	8.9	31.5%	53.5%
COc1ccccc1NC(=S)NCCSc1ccc(Cl)cc1	-30.4%	0.0	-3.6%	22.0	-2.1%	35.7%
CSc1ccc(C2CC(=O)Oc3c2c(=O)n(C)c2ccccc32)cc1 (centres undefined)	-8.6%	x	8.6%[59 µM]	x	0.0%	32.4%
CCOC(=O)c1c(NC(=O)CCCOc2ccccc2C)sc2c1CCC(C)C2 (centres undefined)	14.2%	x	53.7%[59 µM]	x	28.4%	62.1%
